# Bioassay records (PubChem BioAssay)
# Rows were chosen to be rich in hits. Some 18% of all compounds tested hit in one or more screens of this group.
# DT40 TDP1 CPT: DT40-hTDP1 cell growth loss with CPT; chicken DT40 Tdp1-/-;hTDP1 cells + 20 nM CPT, ATP luminescence, 48 h; Potency, µM (titrated, usually from 46.2 µM), for the others: at the top dose activity change, negative = growth inhibition, most hits filed as inhibitors; 420,000 tested, 12% active; AID 686979; further: potency means the concentration at half of the fitted maximal effect; nearly all actives have a fitted effect of over 55% in size
#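 Chicken DT40 Tdp1-/- cells complemented with human TDP1, 400 cells/well, exposed to compounds plus 20 nM camptothecin for at least 48 h at 37 C; viability read as ATP content by CellTiter-Glo luminescence.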
# TDP1 cell noCPT: qHTS for Inhibitors of human tyrosyl-DNA phosphodiesterase 1 (TDP1): qHTS in cells in absence of CPT | DT40 Tdp1-/- hTDP1 cells, no CPT, ATP luminescence, 48 h | Potency, µM (top dose mostly 46.2 µM), without a hit: at the top dose activity change, negative = growth inhibition, actives largely listed as inhibitors | 420,000 tested, 15% active; further: potency means the concentration at half of the fitted maximal effect; nearly all actives have a fitted effect of over 55% in size
#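 Seeded 400 DT40-hTDP1 cells/well (vehicle DMSO, no 20 nM CPT); pinned compounds; ≥48 hr at 37 °C; CellTiter-Glo luminescence as viability measure.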
# VP16 counter: Gal4-VP16 reporter inhibition counter-screen | 310,000 tested, 3.5% active | Potency, µM (doses to about 53.6 µM), for inactives: at the top dose activity, negative = inhibition, hits mostly inhibitors | Drosophila S2 Gal4-VP16 UAS-luciferase, luminescence, 20 h;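 further: Gal4-VP16 expression switched on by copper sulfate through the metallothionein promoter; potency means the concentration at half of the fitted maximal effect; nearly all actives have a fitted effect of over 50% in size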
# LDHA block: blocks human lactate dehydrogenase A | P00338 | purified LDHA, NADH/diaphorase-resazurin fluorescence; hits give low values | activity change, % (values are at about 110 or 230 µM) | 480,000 tested, 0.15% active | AID 1347041; in the data active means activity change below about -30%; inconclusive means mostly about -25% to -30%;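 further: plate controls were DMSO wells for no effect and wells without enzyme for full effect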
#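 Resorufin fluorescence (ex540/em590), read at 0 and 20 min after diaphorase/resazurin addition, reports the NADH left after a 5 min room-temperature reaction of 2 nM human LDH5 with 0.06 mM NADH and 0.2 mM pyruvate.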
# RORgamma inh: blocks mouse ROR gamma transcriptional activity; P51450; Drosophila S2 Gal4-RORgamma UAS-luciferase reporter, 20 h; Potency, µM (highest dose often 53.6 µM), for the others: at the top dose activity change, negative = inhibition, actives largely listed as inhibitors; 310,000 tested, 5.4% active; AID 2551; further: potency means the concentration at half of the fitted maximal effect; nearly all actives have a fitted effect of over 60% in size
# Target sequence (P51450 whole entry, looked up, the tested form may be a part): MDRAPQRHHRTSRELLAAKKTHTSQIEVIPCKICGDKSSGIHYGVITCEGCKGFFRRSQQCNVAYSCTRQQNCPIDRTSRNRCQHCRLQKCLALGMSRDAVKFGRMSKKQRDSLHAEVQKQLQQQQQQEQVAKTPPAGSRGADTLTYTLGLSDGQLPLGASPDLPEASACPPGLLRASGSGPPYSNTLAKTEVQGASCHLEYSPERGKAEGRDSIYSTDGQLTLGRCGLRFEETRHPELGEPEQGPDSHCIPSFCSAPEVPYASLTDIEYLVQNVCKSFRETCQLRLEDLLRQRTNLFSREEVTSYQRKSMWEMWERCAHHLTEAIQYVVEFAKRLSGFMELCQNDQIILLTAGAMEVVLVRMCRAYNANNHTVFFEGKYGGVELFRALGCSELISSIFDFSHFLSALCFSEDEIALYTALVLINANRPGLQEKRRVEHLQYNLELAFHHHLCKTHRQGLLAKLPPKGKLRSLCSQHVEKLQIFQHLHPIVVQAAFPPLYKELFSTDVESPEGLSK
#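 Drosophila Schneider cells stably carrying a metallothionein-driven Gal4 DBD–ROR gamma fusion and a UAS-Photinus luciferase reporter were exposed to compound for 1 hr, then induced with copper sulfate (700 uM final) for 20 hr at ambient temperature before luminescence reading.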
# IL1B secr inh: blocks inflammasome-driven IL-1 beta release; THP-1 LPS/ATP IL-1B secretion, AlphaLISA, 16 h; hits give low values; activity change, % at 57.5 µM; 360,000 tested, 4.7% active; AID 743279; in the data active means activity change below about -50%; inconclusive means mostly about -30% to -49%
#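 Secreted IL-1B measured by AlphaLISA bead assay after 16 h compound exposure of THP-1 cells; compounds (final up to 57.5 uM) added 1 h before LPS (250 ng/mL) and ATP (1.25 mM) stimulation; lower signal means less secretion.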
# Active calls of the source: *; ? = inconclusive; · = no result given; [ ] = another dose, or the depositor's remark. Unless noted, the call rests on the fitted dose curve; in most records, active means well fitted curve in the direction sought with a large enough effect; inconclusive means small, poorly fitted or top-dose-only effect, or another doubt; inactive means no such curve, though single readings can be large; an effect the other way counts as inactive or inconclusive. Unless noted, on the % scale 0 is the no-effect control and ±100 the full control effect.
SMILES,DT40 TDP1 CPT,TDP1 cell noCPT,VP16 counter,LDHA block,RORgamma inh,IL1B secr inh
Cc1cc(C)c2c(N)c3ccccc3nc2n1,?,23µM*,-21%,10,-20%,-89*
S=C(Nc1ccccc1Cl)N1CCCCCC1,-19%,-14%,18%,1,-25%,0
Fc1cccc(-c2nc(COc3ccc(Oc4ccccn4)cc3)co2)c1,·,·,·,2,·,·
O=c1c2cc(Cl)ccc2ncn1Cc1coc(-c2cccs2)n1,·,·,·,-8,·,·
Cc1cccc(Nc2nc(N)c([N+](=O)[O-])c(N3CC(C)CC(C)C3)n2)c1 (stereo not drawn),?,18µM*,?,6,-12%,-101*
COc1ccc(NC(=O)Cn2ccc3ccc(Cl)cc32)c(OC)c1,·,·,·,-6,·,·
CCOc1ccc(CCNC(=O)c2sc3ncccc3c2-n2cccc2)cc1OCC,26µM*,?,·,1,·,·
CN(C)S(=O)(=O)c1ccc(-c2nc(C#N)c(NCc3ccc(F)cc3)o2)cc1,·,·,·,-6,·,·
Cc1ccccc1Nc1nc(NCc2ccco2)nc2c1cnn2-c1ccccc1,·,·,·,4,·,·
CC(NC(=O)c1c(O)nc2ccccn2c1=O)c1ccccc1 (stereo not drawn),23µM*,18µM*,·,6,·,·
CCC(C)(C)c1ccc(OCCCC[n+]2cccc(C)c2C)c(C(C)(C)CC)c1,0.52µM*,0.41µM*,11µM*,1,?,-93*
Cc1cccc(OCCN)c1,·,·,·,10,·,·
CCOC(=O)c1c(NC(=O)c2ccco2)sc2c1CCCCC2,29µM*,29µM*,4%,7,12%,4
CCOC(=O)c1c(NC(=O)COC(=O)c2ccc([N+](=O)[O-])cc2)sc(C(=O)N(C)C)c1C,17%,-3%,·,-3,·,-5
CCOc1ccccc1-n1nnc2c(=O)n(Cc3nc(-c4ccc(OC)cc4OC)no3)cnc21,·,·,·,-10,·,·
COc1ccc(-c2noc(-c3ccccc3-c3ccccc3)n2)cc1,-5%,-29%,12%,-4,16µM*,-14
O=C(CSc1nc2scc(-c3ccccc3)c2c(=O)[nH]1)N1CCOCC1,?,-28%,3%,-5,29%,-10
CCN(CC)S(=O)(=O)c1ccc2c(c1)nc(-c1ccccn1)n2C,-22%,?,18%,-6,23%,-11
CCOC(=O)c1c(NC(=O)C(=O)NCc2ccco2)sc2c1CC(C)(C)OC2,·,·,·,6,·,·
COc1cccc(N2CCN(CC(=O)NC(=O)NCC(F)(F)F)CC2)c1,·,·,·,-1,·,·
Cc1ccc(-c2nc(=Nc3c(C)cc(C)cc3C)sn2-c2ccccc2)cc1,5µM*,2.2µM*,·,-5,·,·
S=c1[nH]nc(-c2ccco2)n1/N=C/c1ccc(Cl)cc1Cl,-16%,-12%,18µM*,-16,5.6µM*,0
FC(F)(F)c1cccc(N2CCN(C(=S)NC3CCCC3)CC2)c1,?,16µM*,?,-4,?,-57*
N#CC1=C(N)OC2=C(C1c1cccnc1)S(=O)(=O)N(Cc1ccccc1)c1ccccc12 (stereo not drawn),·,·,·,-8,·,·
CCc1ccc(CNC(=O)c2ccc3c(c2)c(C)c(C)n3Cc2ccccc2)cc1,18µM*,?,·,-6,·,·
SMILES,DT40 TDP1 CPT,TDP1 cell noCPT,VP16 counter,LDHA block,RORgamma inh,IL1B secr inh
Fc1ccc2[nH]c3c(N4CCN(c5ccccc5)CC4)ncnc3c2c1,5.2µM*,4.6µM*,·,-7,4%[0.365 µM],-55*
COC(=O)C1C2CCC(C2)C1C(=O)OCC(=O)c1ccc(-c2ccccc2)cc1 (stereo not drawn),·,·,·,6,·,·
COc1cc2c(cc1OCc1ccccc1)-c1nnc(-c3ccccc3)n1C(C)(C)C2,·,·,·,-2,·,·
Cc1ccc(S(=O)(=O)N(C(=O)c2ccncc2)c2ccc(OC(=O)c3ccncc3)c3ccccc23)cc1,2.6µM*,5.2µM*,?,19,13µM*,-79*
CC1=C(C(=O)N2CCCCC2)C(c2ccc(N(C)C)cc2)C2=C(CC(C)(C)CC2=O)N1 (stereo not drawn),·,·,·,15,·,·
O=C(CN1CCN(S(=O)(=O)c2ccccc2)CC1)Nc1cccc(C(F)(F)F)c1,16µM*,?,?,4,0%,-25
CNc1c(NC(=O)c2cc(OC)c(OC)c(OC)c2)c(=O)oc2ccccc12,·,·,·,5,·,·
Cc1ccc(Cl)cc1N1CCN(C(=O)c2ccc3c(c2)CCN3S(=O)(=O)c2ccccc2)CC1,9.2µM*,10µM*,·,5,·,·
CCOCCCNC(=O)Nc1cc(C(=O)NCc2ccc(C(C)C)cc2)ccc1N1CCCC1,26µM*,?,·,3,·,·
Cc1ccc(-n2nc(-c3ccccc3)c3cnc4cc5c(cc4c32)OCO5)cc1C,-10%,-20%,·,2,·,·
CCCCCc1c(C)nc(Nc2nc(C)c3cc(OC)ccc3n2)[nH]c1=O,13µM*,16µM*,-5%,-8,0%,-22
CC(=O)Nc1ccc(Nc2nc(Nc3ccc(Cl)cc3)nc(N3CCOCC3)n2)cc1,1.3µM*,0.79µM*,·,-4,·,·
CCCCCCCCCCCCCCCC[n+]1ccc(/C=N/O)cc1,1.6µM*,1.6µM*,7.1µM*,-3,?,-100*
COC(=O)c1c(NC(=O)C2=COCCO2)sc(C)c1C,-2%,?,·,-4,·,-60*
CC(C)c1ccc(NC(=O)CN2C(=O)COc3ccc(S(=O)(=O)N4CCCCC4)cc32)cc1,?,23µM*,·,?,·,·
COc1ccccc1NC(=O)c1sc2nc(C)c(C(=O)Nc3ccc(C)cc3C)c(-c3ccccc3Cl)c2c1N,3%,-10%,·,-3,·,·
CN(C)CC(CCC(CN(C)C)C(O)(c1ccccc1)c1ccccc1)C(O)(c1ccccc1)c1ccccc1 (stereo not drawn),23µM*,18µM*,?,-4,?,-85*
Cc1cccc(OC(C)C(=O)Nc2ccccc2C(=O)N2CCCCC2)c1 (stereo not drawn),?,13µM*,1%,-3,-1%,-10
COc1cc(NC(=O)Cn2c(Nc3ccc(F)c(C)c3)nc(C)cc2=O)cc(OC)c1OC,·,·,·,29,·,·
